Experimental data as given in PubChem BioAssay AID1159580 (chemical genetic matrix, 2015).
“And” between values parts separate entries of the source, which are not always exact repeats. Equal entries are not always repeated. Screen size: about 5,500 compounds; about 2,000 (36%) were called active. About 18% were inconclusive and are not listed. Rule as the data show it: active = normalized growth mostly below about 0.91 (no sharp cut-off); inconclusive = no clear call, values can overlap the other calls; inactive = mostly above about 0.92. This is one part of the list.

Experiment: chemical genetic growth profiling, strain panel (AID 1159580);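 also: tested at 20 µM; growth read once vehicle control cultures reached saturation at 30 °C; 1 = growth at the plate median or of vehicle wells; lower values mean less growth of the strain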
Conditions: S. cerevisiae deletion strains, growth OD

Measured: normalized growth

CC(C)=CCc1c2c(c3occ(-c4ccc(O)c(O)c4)c(=O)c3c1O)C=CC(C)(C)O2
0.197 (active) and 0.903 (inactive): locus YHR030C, strain SLT2, stronger effect = lower value
active: locus YBR021W, strain FUR4, stronger effect = lower value 0.518 | locus YBR229C, strain ROT2, stronger effect = lower value 0.548 | locus YBR231C, strain swc5, stronger effect = lower value 0.895 | locus YCL029C, strain bik1, stronger effect = lower value 0.616 | locus YDL035C, strain GPR1, stronger effect = lower value 0.238 | locus YDL074C, strain BRE1, stronger effect = lower value 0.313 | locus YDL101C, strain DUN1, stronger effect = lower value 0.256 | locus YDL134C, strain PPH21, stronger effect = lower value 0.235 | locus YDL192W, strain arf1, stronger effect = lower value 0.66 | locus YDR069C, strain doa4, stronger effect = lower value 0.845 | locus YDR101C, strain arx1, stronger effect = lower value 0.747 | locus YDR162C, strain NBP2, stronger effect = lower value 0.155 | locus YDR318W, strain mcm21, stronger effect = lower value 0.721 | locus YDR388W, stronger effect = lower value 0.776 | locus YDR502C, strain sam2, stronger effect = lower value 0.674 | locus YEL061C, strain CIN8, stronger effect = lower value 0.406 | locus YER015W, strain faa2, stronger effect = lower value 0.909 | locus YER155C, strain BEM2, stronger effect = lower value 0.544 | locus YER167W, strain BCK2, stronger effect = lower value 0.545 | locus YGL086W, strain mad1, stronger effect = lower value 0.67 | locus YGL173C, strain kem1, stronger effect = lower value 0.887 | locus YGL248W, strain PDE1, stronger effect = lower value 0.257 | locus YGR078C, strain PAC10, stronger effect = lower value 0.457 | locus YGR135W, strain pre9, stronger effect = lower value 0.586 | locus YGR252W, strain gcn5, stronger effect = lower value 0.557 | locus YHR079C, strain IRE1 (second series), stronger effect = lower value 0.722 | locus YHR094C, strain hxt1, stronger effect = lower value 0.888 | locus YHR129C, strain ARP1, stronger effect = lower value 0.457 | locus YHR200W, strain rpn10, stronger effect = lower value 0.724 | locus YIL066C, strain RNR3, stronger effect = lower value 0.227 | locus YIL073C, strain SPO22, stronger effect = lower value 0.137 | locus YIR030C, strain dcg1, stronger effect = lower value 0.811 | locus YJL134W, strain LCB3, stronger effect = lower value 0.677 | locus YJL164C, strain tpk1, stronger effect = lower value 0.91 | locus YJL168C, strain set2, stronger effect = lower value 0.916 | locus YJL187C, strain SWE1 (second series), stronger effect = lower value 0.161 | locus YJR043C, strain POL32, stronger effect = lower value 0.255 | locus YJR075W, strain HOC1, stronger effect = lower value 0.468
0.145 (active) and 0.912 (inactive): locus YJL095W, strain BCK1, stronger effect = lower value
inactive: locus YAL021C, strain ccr4, stronger effect = lower value 0.95 | locus YAL026C, strain drs2, stronger effect = lower value 0.945 | locus YAL030W, strain snc1, stronger effect = lower value 0.961 | locus YBL061C, strain skt5, stronger effect = lower value 0.949 | locus YBR009C, strain hhf1, stronger effect = lower value 0.931 | locus YBR023C, strain chs3, stronger effect = lower value 0.937 | locus YBR171W, strain sec66, stronger effect = lower value 0.98 | locus YBR279W, strain paf1, stronger effect = lower value 0.956 | locus YCL011C, strain gbp2, stronger effect = lower value 0.944 | locus YCL016C, strain dcc1, stronger effect = lower value 0.961 | locus YCL069W, strain vba3, stronger effect = lower value 0.992 | locus YCR088W, strain abp1, stronger effect = lower value 0.997 | locus YDL005C, strain med2, stronger effect = lower value 0.988 | locus YDL040C, strain nat1, stronger effect = lower value 1 | locus YDL185W, strain tfp1, stronger effect = lower value 0.966 | locus YDR001C, strain nth1, stronger effect = lower value 1 | locus YDR137W, strain rgp1, stronger effect = lower value 1 | locus YDR159W, strain sac3, stronger effect = lower value 0.959 | locus YDR195W, strain ref2 1.01 | locus YDR297W, strain sur2, stronger effect = lower value 0.924 | locus YDR334W, strain swr1, stronger effect = lower value 0.969 | locus YDR335W, strain msn5, stronger effect = lower value 0.953 | locus YDR392W, strain spt3, stronger effect = lower value 0.782 | locus YEL003W, strain gim4, stronger effect = lower value 0.932 | locus YEL037C, strain rad23, stronger effect = lower value 0.977 | locus YEL061C, strain CIN8 (second series), stronger effect = lower value 0.999 | locus YER016W, strain bim1, stronger effect = lower value 0.989 | locus YER110C, stronger effect = lower value 0.981 | locus YER111C, strain swi4, stronger effect = lower value 0.939 | locus YER155C, strain BEM2 (second series), stronger effect = lower value 0.909 | locus YFR010W, strain ubp6, stronger effect = lower value 0.946 | locus YGL078C, strain dbp3, stronger effect = lower value 0.93 | locus YGL167C, strain pmr1, stronger effect = lower value 0.986 | locus YGL227W, strain vid30, stronger effect = lower value 1 | locus YGL240W, strain doc1, stronger effect = lower value 0.994 | locus YGL253W, strain hxk2, stronger effect = lower value 0.937 | locus YHR013C, strain ard1, stronger effect = lower value 0.947 | locus YHR027C, strain rpn1, stronger effect = lower value 0.932 | locus YHR079C, strain IRE1, stronger effect = lower value 0.926 | locus YHR142W, strain chs7, stronger effect = lower value 0.948 | locus YIL125W, strain kgd1, stronger effect = lower value 0.933 | locus YJL092W, strain hpr5, stronger effect = lower value 0.983 | locus YJL095W, strain BCK1 (second series), stronger effect = lower value 0.961 | locus YJL115W, strain asf1, stronger effect = lower value 0.999 | locus YJL129C, strain trk1, stronger effect = lower value 1 | locus YJL154C, strain vps35, stronger effect = lower value 1 | locus YJL166W, strain qcr8, stronger effect = lower value 0.919 | locus YJR066W, strain TOR1, stronger effect = lower value 0.885
